From PubChem BioAssay come the findings set out here.

The nature of experiment [1]: circadian clock period modulators, cell-based, LOPAC library, luminescence reporter (AID 2774).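 Also: values are relative to mean of DMSO wells on each plate.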 As to conditions: circadian reporter cells, at 7 µM, actives lie on both sides.
The subject of experiment [2] is Hepatitis C virus NS3 helicase. Put plainly: HCV NS3 helicase inhibitors, primary screen, biochemical, fluorescence polarization, LOPAC1280 library (AID 687035; in the data active = inhibition above about 37%). Conditions: Purified HCV NS3 helicase, Cy5-dT15 ssDNA binding fluorescence polarization; stronger effect = higher value; concentration not given here. For orientation: Fluorescence polarisation rises when a labelled molecule tumbles more slowly, as on binding a larger partner.

The nature of experiment [3]: Cy5 fluorescence quenching or enhancement artefacts, artefact control for HCV NS3 helicase inhibitor project, biochemical, LOPAC1280 (AID 687037). As to conditions: Cy5-DNA-NS3h complex fluorescence interference counterscreen. In general terms: The purpose of a counterscreen is to sort out artefacts and off-target activity.
The nature of experiment [4]: sensitizers of A549 cells to miR-34 induction, primary screen, imaging, A549 dox-inducible miR-34, nuclei and caspase counts (AID 1347080;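 active = compounds whose cell count with miR-34 switched on is under 0.7 times the count with it off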). As to conditions: A549 miR-34 inducible, Hoechst nuclei count, 48 h.
Experiment [5] is described as follows: phospholipid biosynthesis inhibitors in animal cells, primary screen, cell-based, LOPAC library, screen 4 (AID 1347384). As to conditions: phospholipid biosynthesis inhibition screen, at 10 µM.
Experiment [6] is described as follows: viability rescue of complex I mutant cybrids, primary screen, cell-based, galactose medium, ATP luminescence (AID 1645843;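 active = z-score of at least 1.8 in each of two replicates, scored against plate mean and spread of sample wells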;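 also: positive z means more ATP and so rescue of galactose-driven cybrid death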). Conditions: complex I mutant cybrid cells, 72 h, stronger effect = higher value.
Where [7] appears, read: stronger effect = lower value, cell number ratio, induced over uninduced.
Where [8] appears, read: measured here: relative caspase fold change +Dox/-Dox.
The mark [9] stands for this setting: measured here: total cells with miR-34 induction, stronger effect = lower value.
Setting [10] is: measured here: total cells without miR-34 induction.

Calls of active or inactive are those of the source. Unless noted, no rule for the calls is given here.

The inhibition is the drop in the measured response relative to a control, in per cent. For the molecule `COc1ccccc1N1CCN(CCN(C(=O)c2ccc(F)cc2)c2ccccn2)CC1`, in experiment [1], the period change is 0.22 h (inactive). Moreover, the inhibition in experiment [2] is -4% (inactive). In addition, the fluorescence ratio (interference) in experiment [3] is 0.9 (inactive). The fold change is 1.08 (inactive) in experiment [4] (setting [7]) and 1.52 in experiment [4] (setting [8]). The cell count came to 10200 in experiment [4] (setting [9]) and 9450 in experiment [4] (setting [10]). In experiment [5], the molecule was called inactive. In addition, the z-score in experiment [6] was -0.25 (inactive).

Consider `OC[C@H]1O[C@@H](n2cnc3c(NC4CCCCC4)ncnc32)[C@H](O)[C@@H]1O`, for which the period change in experiment [1] was 0.08 h (inactive). In addition, the inhibition in experiment [2] was -1% (inactive). Also, in experiment [3], the fluorescence ratio (interference) is 1 (inactive). Moreover, the fold change is 0.959 (inactive) in experiment [4] (setting [7]) and 1.25 in experiment [4] (setting [8]). Also, the results for the cell count in experiment [4] (setting [9]) and in experiment [4] (setting [10]) were 9650 and 10100, respectively. Besides, in experiment [5], the call was inactive. Further, the z-score in experiment [6] was 0.865 (inactive).

As for `Nc1cc(Cl)c(NC2=NCCN2)c(Cl)c1`, the period change in experiment [1] was 0.07 h (inactive). Moreover, the inhibition in experiment [2] was -4% (inactive). Moreover, in experiment [3], the fluorescence ratio (interference) was 0.9 (inactive). Further, the fold change was 1.02 (inactive) in experiment [4] (setting [7]) and 1.68 in experiment [4] (setting [8]). In addition, the cell count came to 11100 in experiment [4] (setting [9]) and 10900 in experiment [4] (setting [10]). For the same molecule, in experiment [5], the result was inactive. The z-score in experiment [6] is 0.705 (inactive).

For the molecule `CNc1ncnc2c1ncn2[C@@H]1O[C@H](CO)[C@H](O)C1O` (some centres undefined), the period change in experiment [1] was -0.015 h (inactive). The inhibition in experiment [2] is -2% (inactive). The fluorescence ratio (interference) in experiment [3] is 1 (inactive). Further, the values for the fold change in experiment [4] (setting [7]) and in experiment [4] (setting [8]) were 1.08 (inactive) and 1.05, respectively. The cell count in experiment [4] (setting [9]) is 10300; in experiment [4] (setting [10]), 9460. Besides, the molecule was classed as inactive in experiment [5]. Further, in experiment [6], the z-score is 0.765 (inactive).

`O=Nc1ccc2oc(=O)ccc2c1`: the period change in experiment [1] was -0.05 h (inactive). Further, the inhibition in experiment [2] was -2% (inactive). Also, the fluorescence ratio (interference) in experiment [3] was 1 (inactive). Besides, the figures for the fold change in experiment [4] (setting [7]) and in experiment [4] (setting [8]) were 1.06 (inactive) and 0.992, respectively. The cell count in experiment [4] (setting [9]) stood at 10200; in experiment [4] (setting [10]), 9600. For the same molecule, the result in experiment [5] was inactive. Further, the z-score in experiment [6] was -1.25 (inactive).

Turning to `NC1C=CC=C(C(=O)O)C1` (centres undefined), in experiment [1], the period change is 0.115 h (inactive). In experiment [2], the inhibition was 0% (inactive). Besides, the fluorescence ratio (interference) in experiment [3] was 1 (inactive). The values for the fold change in experiment [4] (setting [7]) and in experiment [4] (setting [8]) were 1.08 (inactive) and 2.16, respectively. Moreover, the cell count in experiment [4] (setting [9]) was 9940; in experiment [4] (setting [10]), 9200. In addition, the outcome in experiment [5] was inactive. Also, the z-score in experiment [6] is 0.355 (inactive).

As to `CCC1(O)CC2CN(CCc3c([nH]c4ccccc34)[C@@](C(=O)OC)(c3cc4c(cc3OC)N(C)C3[C@]45CCN4CC=C[C@@](CC)([C@@H](OC(C)=O)[C@]3(O)C(=O)OC)[C@H]45)C2)C1` (some centres undefined), the period change in experiment [1] is 0.43 h (inactive). Besides, in experiment [2], the inhibition was -2% (inactive). Besides, the fluorescence ratio (interference) in experiment [3] was 1 (inactive). The fold change in experiment [4] (setting [7]) was 1.18 (inactive); in experiment [4] (setting [8]), 0.644. In addition, the cell count in experiment [4] (setting [9]) came out at 1680; in experiment [4] (setting [10]), 1430. Besides, the molecule was called inactive in experiment [5]. Besides, in experiment [6], the z-score was -1.17 (inactive).

Consider `NO`, for which the period change in experiment [1] was -0.195 h (inactive). In addition, the inhibition in experiment [2] was 1% (inactive). Moreover, the fluorescence ratio (interference) in experiment [3] is 1 (inactive). Besides, the fold change was 1.15 (inactive) in experiment [4] (setting [7]) and 1.06 in experiment [4] (setting [8]). In addition, the cell count came out at 10000 in experiment [4] (setting [9]) and 8720 in experiment [4] (setting [10]). Further, the molecule was called inactive in experiment [5]. For the same molecule, in experiment [6], the z-score is 0.49 (inactive).

Turning to `CC1CN(S(=O)(=O)c2cccc3cnccc23)CCN1` (centres undefined), the period change in experiment [1] is 0.475 h (inactive). The inhibition in experiment [2] was -6% (inactive). The fluorescence ratio (interference) in experiment [3] is 0.9 (inactive). Moreover, the fold change is 1.09 (inactive) in experiment [4] (setting [7]) and 0.736 in experiment [4] (setting [8]). The results for the cell count in experiment [4] (setting [9]) and in experiment [4] (setting [10]) were 11600 and 10600, respectively. Further, the molecule was called inactive in experiment [5]. The z-score in experiment [6] is 0.18 (inactive).

For the molecule `c1ccc(CN2CCC3(CCCc4ccccc43)CC2)cc1`, the period change in experiment [1] is 0 h (inactive). Further, the inhibition in experiment [2] is -3% (inactive). Moreover, the fluorescence ratio (interference) in experiment [3] is 1 (inactive). Also, the fold change in experiment [4] (setting [7]) was 1.19 (inactive); in experiment [4] (setting [8]), 0.602. Also, the cell count in experiment [4] (setting [9]) was 7360; in experiment [4] (setting [10]) it was 6160. For the same molecule, the outcome in experiment [5] was inactive. The z-score in experiment [6] was -1.27 (inactive).

As to `CC(C)C[C@H](NC(=O)C1OC1C(=O)O)C(=O)NCCCCN=C(N)N` (some centres undefined), in experiment [1], the period change is -0.035 h (inactive). For the same molecule, the inhibition in experiment [2] was 0% (inactive). Also, the fluorescence ratio (interference) in experiment [3] is 1 (inactive). Besides, the fold change in experiment [4] (setting [7]) was 0.999 (inactive); in experiment [4] (setting [8]) it was 1.62. Moreover, the cell count in experiment [4] (setting [9]) worked out at 9550; in experiment [4] (setting [10]) it was 9560. In addition, in experiment [5], the molecule was classed as inactive. The z-score in experiment [6] is 0.15 (inactive).
